Holding throughout (assay): NCI-60 one-dose screen, 48 h (100 = growth as untreated, 0 = no growth, -100 = all killed)
What all share (conditions): 10 µM unless noted

The test system of assay [1] is DU-145 prostate.
The test system of assay [2] is K-562 leukemia.
Assay [3] relates to MALME-3M melanoma.
The subject of assay [4] is MDA-MB-231 breast.
The subject of assay [5] is RXF 393 renal.
In assay [6] the test system is SF-268 CNS.
In assay [7] the test system is SF-295 CNS.
The test system of assay [8] is SF-539 CNS.
Assay [9] relates to UACC-257 melanoma.
The subject of assay [10] is M14 melanoma.
The test system of assay [11] is HCT-15 colon.
Assay [12] deals with HT29 colon.
The subject of assay [13] is SNB-75 CNS.
The test system of assay [14] is SNB-19 CNS.
Assay [15] has as its system PC-3 prostate.
In assay [16] the test system is SK-MEL-5 melanoma.
Assay [17] concerns UACC-62 melanoma.
Assay [18] relates to LOX IMVI melanoma.
For assay [19], the system named is SK-MEL-28 melanoma.
Assay [20] deals with U251 CNS.

About 83,000 compounds went through this panel and 20% of them were active in at least one assay; those are over-represented in the sample as a whole.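 96-well plates, one dose, 48 hours. Percent growth reported; active if below 10.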 Unmarked numbers belong to inactive results. Activity calls are given as the source filed them.

We go through eight compounds from PubChem BioAssay (NCI).

Take `COc1ccc2c(-c3ccc(F)cc3)c(C#N)c(=NC(C)=O)oc2c1`: the growth was 49.6% in [1]; 8% (active) in assay [2]; 53.7% in assay [3]; 54.7% in assay [4]; 36% in assay [5]; 52.7% in [6]. Besides, the growth was 37.9% in assay [7]; 28.4% in assay [8]; 72% in [9]; 19.8% in assay [10]; 25.8% in assay [11]; 95.6% in [12]. The growth in assay [13] was 34%; in [14], 33.7%; in assay [15], 30.6%; in assay [16], 24.7%; in assay [17] it was 32.1%; in assay [18], 41.9%. For the same compound, the growth in [19] was 69.7%.
In the case of `Cc1[nH]c2ccc(F)cc2c1CCNC(=O)C1CCN(C(=O)c2ccc(-c3ccccc3)cc2)CC1`, the growth in [1] is 68.8%; in assay [2] it was 17.3%; in assay [3] it was 63.6%; in assay [4], 62.7%; in [5], 54.5%; in assay [6], 60.4%. In addition, the growth was 37.6% in [7]; 66.8% in [8]; 58.1% in assay [9]; 40.8% in [10]; 35.2% in [11]; 5.89% (active) in assay [12]. The growth is 49.1% in assay [13]; 65.3% in assay [14]; 23.2% in assay [15]; 27.4% in [16]; 55% in assay [17]; 48.8% in assay [18]. In addition, in assay [19], the growth was 67.7%.
Turning to `C=C(C)[C@@H]1C/C=C(\COC(=O)[C@H](OC(C)=O)C(NC(=O)c2ccccc2)c2ccccc2)CC[C@H]2O[C@]2(C)CC/C=C(\C)CC1` (some centres not stated), the growth was 86.6% [5 µM] in assay [1]; 14.7% [5 µM] in assay [2]; 86.3% [5 µM] in assay [3]; 65.2% [5 µM] in assay [4]; 107% [5 µM] in assay [5]; 78.9% [5 µM] in assay [6]. Besides, the growth in assay [7] is 73.7% [5 µM]; in assay [8], 81.1% [5 µM]; in assay [9], 97.5% [5 µM]; in [10], 34.3% [5 µM]; in assay [11] it was 89% [5 µM]; in [12], 62.8% [5 µM]. Besides, the growth was 57.5% [5 µM] in [13]; 80.2% [5 µM] in assay [14]; 32.1% [5 µM] in assay [15]; 71.4% [5 µM] in assay [16]; 62.3% [5 µM] in [17]; 72.9% [5 µM] in assay [18]. In addition, the growth in assay [19] was 77.1% [5 µM].
With `CC(=O)n1cc(/C=C2\N=C(c3ccc(Cl)cc3)N(c3ccc(S(=O)(=O)Nc4nccs4)cc3)C2=O)c2ccccc21`, the growth is 102% in assay [1]; 59.6% in [2]; 120% in assay [3]; 95.5% in [4]; 86.7% in [5]; 83% in [6]. The growth in [7] was 85.6%; in [8] it was 90.6%; in assay [9] it was 99.7%; in assay [10], 83.4%; in assay [11] it was 95%; in assay [12], 103%. In addition, the growth was 92.2% in assay [13]; 67.7% in [14]; 72.6% in assay [15]; 80.1% in assay [16]; 84.1% in [17]; 93.2% in assay [18]. The growth in [19] is 82.2%.
As to `Cc1c(F)cccc1NC(=O)c1sc2nc3c(cc2c1N)CCCCC3`, the growth is 69.1% in [1]; 12.5% in assay [2]; 55% in assay [3]; 83.6% in assay [4]; 69.5% in [5]; 83.4% in assay [6]. The growth in [7] was 55.3%; in assay [8], 66.9%; in [9], 52.3%; in [10] it was 28.2%; in assay [11] it was 28.5%; in [12], 15.6%. In addition, the growth was 76.2% in assay [13]; 53.9% in [14]; 56.3% in assay [20]; 39.2% in [16]; 27% in [17]; 50.4% in assay [18]. The growth in [19] was 68.7%.
On to `COc1ccc(-c2ccc(NC(=O)Nc3ccc(Cl)c(C(F)(F)F)c3)c(C)n2)cc1`, for which the growth in [1] is 54.5%; in assay [2], 16.7%; in [3], 82.6%; in assay [4] it was 85%; in assay [5], 81.4%; in assay [6], 73.7%. For the same compound, the growth in [7] is 47%; in assay [8], 81.3%; in assay [9] it was 57.1%; in assay [10], 31.9%; in assay [11], 37.8%; in assay [12] it was 46.4%. For the same compound, the growth in assay [13] was 73.4%; in assay [14], 57.3%; in assay [15], 14.7%; in [16] it was 55.7%; in assay [17], 65.6%; in assay [18], 64.5%. The growth in [19] was 71.4%.
In the case of `COc1ccccc1NC(=O)COc1ccc(/C=C2/Oc3cc4occc4c(OC)c3C2=O)cc1OC`, the growth in [1] was 114%; in [2], 99.4%; in assay [3], 115%; in [4], 99.8%; in assay [5], 103%; in [6] it was 103%. Also, the growth in assay [7] was 103%; in assay [8], 101%; in assay [9], 100%; in [10], 106%; in assay [11] it was 104%; in assay [12], 113%. The growth in assay [13] was 114%; in assay [14], 105%; in [20], 102%; in [16], 86.3%; in [17], 91.6%; in assay [18], 98.8%. In [19], the growth was 111%.
`Cc1nc(-c2ccc(Cl)cc2)ccc1NC(=O)Nc1cccc(C(F)(F)F)c1`: the growth in [1] is 97.6%; in assay [2] it was 80.6%; in assay [3], 126%; in assay [4], 115%; in [5], 104%; in [6], 98.4%. For the same compound, the growth in [7] is 98.4%; in assay [8], 94.1%; in [9], 98.9%; in assay [10], 101%; in assay [11], 82.1%; in assay [12], 75.7%. Also, the growth in assay [13] was 92.8%; in [14] it was 108%; in assay [20], 76.7%; in [16], 95.3%; in [17] it was 95.6%; in assay [18], 92.9%. The growth in assay [19] was 110%.
